# Assay outcomes: PubChem BioAssay, National Center for Advancing Translational Sciences (NCATS)
# IL-1B inflam inh = inflammasome signaling inhibition, IL-1 beta readout; THP-1 LPS/ATP IL-1B secretion, AlphaLISA, 16 h; stronger effect = lower value; activity change, % at 57.5 µM; 360,000 tested, 4.7% active; AID 743279; in the data active means activity change below about -50%; inconclusive means mostly about -30% to -49%
#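 Secreted IL-1B measured by AlphaLISA bead assay after 16 h compound exposure of THP-1 cells; compounds (final up to 57.5 uM) added 1 h before LPS (250 ng/mL) and ATP (1.25 mM) stimulation; lower signal means less secretion.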
# TGFb inhibitor = blocks TGF-b signaling; HepG2 CAGA-GFP TGF-b/SMAD3 reporter, GFP fluorescence, 18 h; TGF-beta stimulated, 500 pg/mL final; Potency, µM (titrated, usually from 46.1 µM), usual class: inhibitors; 410,000 tested, 1.2% active; AID 588855; further: nearly all actives have a fitted effect of over 65% in size
#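 Smad-responsive CAGA-GFP expression was quantified in HEPG2 cells exposed to compounds and 500 pg/mL final TGF-beta for 18 h at 37 degrees C; unstimulated wells defined full inhibition.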
# HepG2 tox = HepG2 cytotoxicity, counter-screen for TGF-b inhibitors | Potency, µM (titrated, usually from 46.1 µM), usual class: cytotoxic | 410,000 tested, 0.76% active | HepG2 CAGA-GFP viability, ATP luminescence, 18 h
#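 HepG2 CAGA-GFP cells (1000/well, DMEM with 1% FBS) received compound, then TGF-beta at 500 pg/mL final, and were incubated 18 hours at 37 degrees C. Viability was read by CellTiter-Glo luminescence. Media-only wells were set as complete cell-killing and DMSO as no toxicity.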
# DT40 TDP1 CPT = DT40-hTDP1 cell growth loss with CPT; chicken DT40 Tdp1-/-;hTDP1 cells + 20 nM CPT, ATP luminescence, 48 h; AID 686979; 420,000 tested, 12% active; Potency, µM (titrated, usually from 46.2 µM), hits mostly inhibitors; further: nearly all actives have a fitted effect of over 55% in size
#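 Cell growth measured by CellTiter-Glo luminescence after a minimum 48 h, 37 C compound exposure with 20 nM CPT in Tdp1-knockout DT40 cells stably expressing hTDP1, seeded 400/well; qHTS titration format.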
# TDP1 block = blocks human tyrosyl-DNA phosphodiesterase 1; Q9NUW8; recombinant TDP1, AlphaScreen DNA substrate cleavage; Potency, µM (titrated, usually from 130 µM), actives largely listed as inhibitors; 350,000 tested, 0.28% active; further: nearly all actives have a fitted effect of over 40% in size
# Target sequence (Q9NUW8 whole entry, looked up): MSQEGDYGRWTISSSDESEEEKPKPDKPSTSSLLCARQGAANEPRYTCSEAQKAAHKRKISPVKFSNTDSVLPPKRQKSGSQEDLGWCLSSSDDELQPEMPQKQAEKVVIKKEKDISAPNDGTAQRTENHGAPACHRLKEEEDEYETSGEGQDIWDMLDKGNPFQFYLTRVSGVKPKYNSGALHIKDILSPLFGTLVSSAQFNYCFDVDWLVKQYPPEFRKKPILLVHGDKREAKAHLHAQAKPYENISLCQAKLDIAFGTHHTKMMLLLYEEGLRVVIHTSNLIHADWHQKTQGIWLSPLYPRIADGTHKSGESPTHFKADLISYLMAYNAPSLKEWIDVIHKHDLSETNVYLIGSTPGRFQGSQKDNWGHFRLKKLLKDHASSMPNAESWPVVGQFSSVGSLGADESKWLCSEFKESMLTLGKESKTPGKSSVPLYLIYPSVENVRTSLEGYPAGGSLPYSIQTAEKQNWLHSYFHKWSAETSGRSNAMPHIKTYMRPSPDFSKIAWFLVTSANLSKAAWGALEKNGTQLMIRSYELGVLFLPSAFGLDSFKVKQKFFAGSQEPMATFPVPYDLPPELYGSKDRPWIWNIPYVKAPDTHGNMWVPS
#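 Tdp1 1 nM final; 15 min RT w/ cpd; substrate 15 nM, 5 min; beads 10 ug/ml, 10 min; AlphaScreen read. Neg ctrl: no enzyme.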
# TDP1 cell noCPT = qHTS for Inhibitors of human tyrosyl-DNA phosphodiesterase 1 (TDP1): qHTS in cells in absence of CPT; DT40 Tdp1-/- hTDP1 cells, no CPT, ATP luminescence, 48 h; Potency, µM (highest dose often 46.2 µM), usual class: inhibitors; 420,000 tested, 15% active; AID 686978, 2013; further: nearly all actives have a fitted effect of over 55% in size
#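 A cellular qHTS used chicken DT40 cells lacking endogenous Tdp1 but carrying stably transfected human TDP1. Compounds were applied without camptothecin, and cell growth kinetics were judged by ATP-dependent luminescence after ≥48 hr.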
# Hits are given with their value; 0 = inactive; ? = inconclusive; - = no result given; [ ] = remark or other dose. Shown are actives, neighbours in structure and some others; about 18% of the full set was active somewhere. Unless noted, the call rests on the fitted dose curve; in most records, active means well fitted curve in the direction sought with a large enough effect; inconclusive means small, poorly fitted or top-dose-only effect, or another doubt; inactive means no such curve, though single readings can be large; an effect the other way counts as inactive or inconclusive.
SMILES,IL-1B inflam inh,TGFb inhibitor,HepG2 tox,DT40 TDP1 CPT,TDP1 block,TDP1 cell noCPT
c1nc(NCCc2cnc[nH]2)c2cc(-c3ccc4c(c3)OCO4)ccc2n1,-,-,-,-,0,-
Cc1cc(Br)cc2c(C(=O)Nc3c(C)n(C)n(-c4ccccc4)c3=O)cc(-c3cccs3)nc12,0,0,0,23.1µM,0,16.4µM
CCC(C)NC(=O)/C=C1\Sc2ccccc2NC1=O (stereo not given),-61.0,0,0,0,0,?
CCN(C(=O)COC(=O)CC1CCCCC1)c1c(N)n(Cc2ccccc2)c(=O)[nH]c1=O,0,0,0,0,0,0
CCOc1ccc(/C=C2/SC(=S)N(n3c(C)ccc3C)C2=O)cc1,0,0,0,0,0,?
CNC(=O)c1cc(C(=O)c2ccc(F)cc2Cl)c[nH]1,0,0,0,0,-,0
CC(C)=CC(O)C/C(C)=C/COc1ccc2ccc(=O)oc2c1 (stereo not given),?,?,0,7.3µM,-,9.2µM
COc1cc(/C=C2/SC(=S)N(CC3CCCO3)C2=O)ccc1O (stereo not given),-74,0,0,0,0,?
CCOc1ccccc1NC(=O)C(NS(=O)(=O)c1cccc2nsnc12)c1ccccc1 (stereo not given),-,?,0,0,0,?
CCCNC(=O)C1CCN(S(=O)(=O)c2c(C)noc2/C=C\c2ccc(OC)cc2)CC1,0,0,0,0,0,0
N#CC1=C(N)NC(SCc2ccc(F)cc2)=C(C#N)C12CCCCC2,0,?,0,23µM,0,26µM
COc1ccccc1NS(=O)(=O)c1ccc(C)c(NS(=O)(=O)c2cc(NC(C)=O)ccc2OC)c1,0,0,0,0,-,?
O=c1c2c3c(sc2nc(NCCO)n1-c1ccccc1)CCCC3,0,0,0,6.5µM,-,12µM
COc1ccc(CN2CCCC(n3cc(C(=O)N4CCCCC4)nn3)C2)c(OC)c1 (stereo not given),-,-,-,0[9.04 µM],-,0
CCOc1ccc(NS(=O)(=O)c2ccc(-c3cc(C)no3)s2)cc1,-,0,0,?,0,18.4µM
CCN(CC)C(=O)c1oc2ccc(S(=O)(=O)N3CCCCCC3)cc2c1C,0,?,0,?,0,23µM
Cc1noc(C)c1-c1ccc2ncnc(NCC3CCN(C)CC3)c2c1,-,-,-,-,0,-
COc1cc(CNCCN2CCOCC2)ccc1OCc1ccc(Cl)cc1,?,0,0,18µM,0,?
COc1ccc(Nc2nc(-c3cccs3)nc3ccccc23)cc1,0,0,0,?,0,23µM
CCOc1ccc(NC(=O)c2ccccc2NC(=O)CNC2CCCC(C)C2C)cc1 (stereo not given),0,0,0,15µM,0,7.3µM
CCOC(=O)c1cc(-c2ccc(F)cc2)n(CCC(=O)NC2CCCCC2)c1C,-,0,0,15µM,0,15µM
CC[C@@H]1CC2=C(C(=O)OC(C)(C)O2)[C@H](c2ccc(F)cc2)O1,0,?,0,0,-,0
N#Cc1ccccc1S(=O)(=O)N1CCN(C(=O)C2CCCC2)CC1,0,0,0,0,-,0
CCCOc1ccc(C(=O)N2CCC(c3nc4ccccc4s3)CC2)cc1,-,?,0,0,0,?
O=C1CN(C(=O)COC(=O)c2c(F)cccc2Cl)c2ccccc2N1,0,0,0,0,0,?
SMILES,IL-1B inflam inh,TGFb inhibitor,HepG2 tox,DT40 TDP1 CPT,TDP1 block,TDP1 cell noCPT
CCCn1c(C(C)Nc2nc(-c3ccc(C)cc3)cs2)nc2cc(Cl)c(Cl)cc21 (stereo not given),0,?,0,?,-,0
COC(=O)C1(C(=O)OC)C/C=C\C/C=C\c2ccccc2C1C[N+](=O)[O-] (stereo not given),-,-,-,-,0,-
CCOC(=O)Cc1csc(NC(=O)/C=C/c2ccc(OC)cc2)n1,0,0,0,10µM,0,21µM
COc1cccc(CNC(=O)Nc2ccc3c(c2)N(C)C(=O)c2ccccc2S3)c1,-,?,0,23.1µM,0,?
O=C1/C(=C/c2cccnc2)SC(=S)N1c1ccc(O)cc1,-99,0,0,0,-,?
Cc1ccc(C(=O)NCC(=O)OCCOc2ccccc2Cl)cc1,0,0,0,0,0,0
Brc1ccccc1-c1nc2c3ccccc3ncn2n1,0,0,0,?,0,?
COc1ccc2[nH]c(=O)c(CN(C(=O)c3cccnc3)c3ccc(C)c(C)c3)cc2c1,0,0,0,12µM,-,?
CCc1ccc(NC(=O)Cn2c(=O)n(-c3ccc(Cl)c(Cl)c3)c(=O)c3c(C)c(C)sc32)cc1,-,0,0,0,0,0
Cc1ccc(-n2c(=O)cc(N3CCc4ccccc4C3)[nH]c2=O)cc1,0,?,0,0,0,?
CCOc1ccccc1N1CCN(C2=C(NS(=O)(=O)c3cccs3)C(=O)c3ccccc3C2=O)CC1,0,18µM,0,?,0,26µM
CC(C)CC1NC(=O)N(CC(=O)Nc2ccc3c(c2)OCCO3)C1=O (stereo not given),0,0,0,0,0,0
O=C(C1=C(O)C(=O)N(CCN2CCOCC2)C1c1ccc([N+](=O)[O-])cc1)c1cccs1 (stereo not given),0,0,0,0,-,0
COc1ccc(-c2cn[nH]c2-c2ccc(OCc3ccccc3)cc2O)cc1,-99,?,0,?,-,?
COc1ccc(S(=O)(=O)Nc2ccccc2)cc1OC,0,0,0,0,0,0
CN(C)c1ncc2ncc(=O)n(CCC#N)c2n1,-,-,-,0,-,0
COc1cc(NC(=S)NC(=O)c2ccccc2C)ccc1NC(=O)c1cccs1,0,0,0,?,0,?
Cc1ccc(CS(=O)Cc2ccc(C(=O)NC3CCCC(C)C3C)o2)cc1 (stereo not given),0,0,0,20.6µM,0,?
CS(=O)(=O)Nc1cc2occ(NC=O)c(=O)c2cc1Oc1ccccc1,-,-,-,0,-,0
Cc1cc(C(=O)Nc2ccc3c(c2)CCC3)ccc1[N+](=O)[O-],-69,0,0,0,-,?
O=C(CC(SCc1ccco1)c1ccc(O)cc1)c1cccs1 (stereo not given),-52,0,0,?,0,23µM
CCN(CC)c1ccc(NC(=O)c2sc3ccccc3c2Cl)cc1,-,0,0,20.6µM,0[12.3 µM],20.6µM
COc1cc(OC)c2c(-c3cccc(-c4ccc(F)c(Cl)c4)c3)cc(=O)oc2c1,0,?,0,?,0,23.1µM
